Results from PubChem BioAssay (NCATS).
Records with an inconclusive call do not appear. A number with no mark means an inactive call. The source made the active and inactive calls. Calls follow the shape of the dose curve; as a rule, active = well fitted inhibition curve with a large enough effect; inconclusive = small, poorly fitted or top-dose-only effect; inactive = flat fitted curve, though single readings scatter.

Assay: P-glycoprotein substrates identified in KB-8-5-11 adenocarcinoma cell line, qHTS therapeutic library screen (AID 1346987); also: nearly all actives have a fitted effect of over 65% in size
Details: KB-8-5-11 (P-gp overexpressing) viability, CellTiter-Glo, 72 h; series mostly up to 44.5 µM; activity change, negative = cytotoxicity: at the top concentration
In short: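 Human cervical adenocarcinoma KB-8-5-11 cells, selected in colchicine to over-express P-gp and assayed without it, were exposed for 72 h to titrated compounds. An ATP-based luminescent viability signal gave AC50.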
% is scaled to controls: 0 for no effect and ±100 for the full control effect; potency is read from the fitted curve at half-maximal effect.

Q: Which “activity change, negative = cytotoxicity” value does the source give for O=C(Nc1ccc(S(=O)(=O)Nc2ccccc2Cl)c(Cl)c1)c1ccccn1 here?
A: The value was -16.4%.

Q: With CCOc1cc2ncc(C#N)c(Nc3ccc(F)c(Cl)c3)c2cc1NC(=O)/C=C/CN(C)C as the molecule, how does the Potency read?
A: The Potency was 3.26 µM (active).

Q: With Cc1oc2ccccc2c1CNC(=O)NCc1cccs1 as the molecule, how does the “activity change, negative = cytotoxicity” value read?
A: Its value is -6.09%.

Q: With CCNCc1nc2c(N)nc3ccccc3c2n1CC(C)(C)O as the molecule, how does the “activity change, negative = cytotoxicity” value read?
A: Its value is 7.86%.

Q: Which “activity change, negative = cytotoxicity” value does the source give for O=C(O)c1ccc(OC2OC(CO)C(O)C(O)C2O)cc1 (stereo not given) here?
A: Its value is 0.976%.
